Bioassay records from PubChem.
SMN2 splice up = increases expression of the SMN2 splice variant; HEK293 SMN2-luciferase splicing reporter, luminescence, 30-36 h; Potency, µM (doses to about 46.1 µM), usual class: activators; 210,000 tested, 2.8% active; AID 1458; note: nearly all actives have a fitted effect of over 55% in size
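HEK293 cells carry an SMN2 minigene-luciferase reporter in which exon 7 inclusion puts luciferase in frame. Cells were seeded at 2000 cells/well, attached for 10-12 hours, then exposed to compounds for 30-36 hours at 37C before ONE-Glo luminescence.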
ELG1 DNA repair = inhibitors of ELG1-dependent DNA repair in HEK293T cells; HEK293T ELG1-luciferase reporter, luminescence, 16 h; DNA damage induced by 5-fluorouridine; Potency, µM (doses to about 46.1 µM), most hits filed as inhibitors; 330,000 tested, 2.3% active; note: nearly all actives have a fitted effect of over 55% in size
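DMSO vehicle served as the neutral condition. Each well held 2,000 cells given 5-fluorouridine plus compound; after 16 hr at 37 °C/5% CO2, ONE-Glo was added and luciferase measured 30 min later.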
NPC1 prom act = activators of NPC1 promoter. Huh7 NPC1 promoter luciferase reporter, 24 h. Potency, µM (series often up to 9.22 µM), actives largely listed as activators. 320,000 tested, 2.4% active; note: nearly all actives have a fitted effect of over 60% in size
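Cells: Huh7 expressing luciferase under the NPC1 promoter, 1500/well. Seeded 2 h, compound added, incubated 24 h at 37 °C. Luciferase reagent, 10 min ambient, then luminescence.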
Rab9 promoter act = activates the Rab9 promoter. Huh7 Rab9 promoter-luciferase reporter, luminescence, 24 h. Potency, µM (highest dose often 9.22 µM), usual class: activators. 320,000 tested, 2.8% active; note: nearly all actives have a fitted effect of over 60% in size
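Cells were plated at 1500 per well in reduced-serum medium with 10% FBS and left 2 h. Compound in DMSO was then added for 24 h at 37 °C. Reporter signal was read by luminescence after 10 min with luciferase detection reagent.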
FLuc counter = inhibits or activates purified firefly luciferase, miR-21 counter-screen | AID 588342 | Potency, µM (doses to about 57.5 µM), usual class: inhibitors | P08659 | 360,000 tested, 6.9% active | purified FLuc, Km substrates, luminescence inhibition; note: nearly all actives have a fitted effect of over 55% in size
Target sequence (P08659 whole entry, looked up): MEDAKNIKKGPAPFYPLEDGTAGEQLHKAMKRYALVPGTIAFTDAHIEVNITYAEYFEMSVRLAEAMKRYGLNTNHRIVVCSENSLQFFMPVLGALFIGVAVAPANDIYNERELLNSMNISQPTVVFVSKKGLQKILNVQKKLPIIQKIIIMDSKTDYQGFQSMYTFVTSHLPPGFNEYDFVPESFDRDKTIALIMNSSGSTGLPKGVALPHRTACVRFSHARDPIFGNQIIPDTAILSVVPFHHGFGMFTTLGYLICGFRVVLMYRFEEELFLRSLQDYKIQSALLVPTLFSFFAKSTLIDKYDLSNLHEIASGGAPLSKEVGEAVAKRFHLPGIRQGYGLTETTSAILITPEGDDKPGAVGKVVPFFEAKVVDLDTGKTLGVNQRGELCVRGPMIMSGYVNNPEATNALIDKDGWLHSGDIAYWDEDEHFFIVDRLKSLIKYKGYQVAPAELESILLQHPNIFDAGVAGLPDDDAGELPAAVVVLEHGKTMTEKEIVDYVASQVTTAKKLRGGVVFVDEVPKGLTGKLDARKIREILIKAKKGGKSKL
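Purified P. pyralis luciferase (10nM final) with 10uM D-luciferin and 10uM ATP (Km levels) in 50mM Tris acetate pH 7.5, 10mM Mg acetate, 0.01% Tween-20, 0.05% BSA; qHTS 6-point titration, ~60 µM downward; luminescence read.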
ELG1 genotoxic = genotoxicity induction in ELG1-luciferase HEK293T cells; AID 504466; 330,000 tested, 1.3% active; Potency, µM (series often up to 46 µM), actives largely listed as activators; HEK293T ELG1-luciferase reporter, luminescence, 16 h; note: nearly all actives have a fitted effect of over 60% in size
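HEK293T cells expressing luciferase-tagged ELG1 were treated with compound or DMSO for 16 hr at 37°C. Luciferase activity was then read after 30 min with ONE-Glo at room temperature; rising signal flags genetic stress.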
Numbers stand for hits; n = inactive; u = inconclusive; x = no result given; [ ] = another dose, or the depositor's remark. Rows were chosen to be rich in hits. Some 9.3% of all compounds tested hit in one or more screens of this group. Calls come from the whole dose curve; as a rule, active = well fitted curve in the direction sought with a large enough effect; inconclusive = small, poorly fitted or top-dose-only effect, or another doubt; inactive = no such curve, though single readings can be large; an effect the other way counts as inactive or inconclusive.

SMILES | SMN2 splice up | ELG1 DNA repair | NPC1 prom act | Rab9 promoter act | FLuc counter | ELG1 genotoxic
O=C(Nc1ccc(F)cc1)Nc1ccc(N2CCOCC2)c2nonc12 | u | u | u | 2.24µM | u | u
CCN=c1scc(-c2ccccc2)n1/N=C/c1ccccn1 | 14.1µM | u | 0.355µM | 0.562µM | 0.601µM | u
Cc1cc2nc(-c3ccc(SCc4ccccn4)nc3)[nH]c2cc1C | n | u | u | 2.51µM | 5.36µM | n
O=C(COc1ccccc1)Nc1cc(Cl)ccc1Cl | x | u | n | n | u | n
CC(=O)Nc1cccc(NC(=O)C(=O)c2cn(CC(=O)N3CCCCC3)c3ccccc23)c1 | n | n | n | u | 8.5µM | n
CSc1cccc(NS(=O)(=O)c2ccc3c(c2)oc(=O)n3C)c1 | n | u | n | n | n | n
Cc1ccc(F)cc1NC(=O)COC(=O)COc1ccc(C#N)cc1 | x | n | n | n | n | n
CCOc1ccc2nc(/N=C/c3c(C)[nH]n(-c4ccc(C)cc4)c3=O)sc2c1 | 14.1µM | u | u | u | 4.78µM | n
COc1ccccc1C(=O)NC(C)c1nc2ccccc2[nH]1 (configuration not stated) | n | n | n | n | n | n
Cc1nc(SCC(=O)N2CCOCC2)c2c(C)c(C)sc2n1 | x | u | n | n | n | n
Cc1cc(C)nc(Nc2n[nH]c(COc3ccccc3)n2)n1 | n | u | u | u | n | n
COCCNC(=O)COC(=O)c1cc(-c2ccc(OC)cc2)nc2ccccc12 | u | u | n | n | 11µM | n
CC(C)NC(=O)c1onc(CSc2ccccc2)c1C(=O)O | n | n | n | n | n | n
CC(=O)Nc1ccc2nc(C)n(Cc3ccc(Cl)cc3)c(=O)c2c1 | 13µM | u | u | n | n | u
COc1ccc(C2CCCN2C(=S)Nc2cccc(Cl)c2C)cc1OC (configuration not stated) | n | u | n | n | n | n
O=C(O)c1cnn2c(-c3ccc(F)cc3)ccnc12 | n | n | n | n | n | n
Cc1ccc(C2C(C#N)=C(N)Oc3c2sc2ccccc32)o1 (configuration not stated) | n | n | n | n | 13µM | u
COc1ccc2sc(-c3ccc(S(C)(=O)=O)cc3)c(C(=O)NCCCN3CCCC3=O)c2c1 | x | 16µM | x | x | x | n
CC1(C)CC(=O)c2sc(NC(=O)C(C)(C)C)nc2C1 | x | u | u | 2.8µM | u | u
CCCC(=O)N1CCN(c2nc3ccc(CC)cc3s2)CC1 | x | u | u | u | 13µM | n
Cc1csc2nc(COC(=O)c3ccccc3NC(=O)c3ccc(F)cc3)cc(=O)n12 | x | x | x | x | n | x
O=C(CSc1nnc(CNC(=O)c2ccc(F)cc2)o1)NCc1ccc2c(c1)OCO2 | x | n | n | n | n | n
Cc1cccc(Nc2nc(-c3ccc4c(c3)OCCO4)cs2)c1 | 11.2µM | u | 2µM | 0.891µM | 2.69µM | 2.31µM
CCOc1ccc(-c2csc(Cn3c(CN4CCN(C)CC4)nc4ccccc4c3=O)n2)cc1 | x | 21µM | n | n | n | n
Cc1ccc(OCC(=O)Nc2ccccc2C(N)=O)cc1 | x | u | 2.5µM | 2.8µM | 8.5µM | u
SMILES | SMN2 splice up | ELG1 DNA repair | NPC1 prom act | Rab9 promoter act | FLuc counter | ELG1 genotoxic
CCCc1ccc(OC(C)C(=O)Nc2sc3c(c2C(=O)OC)CCCCC3)cc1 (configuration not stated) | n | x | x | x | n | x
C/C(=N\Nc1ccc(Cl)c(C(=O)O)c1)c1ccc2c(c1)OCO2 | 15.8µM | u | 2.24µM | 1.58µM | 15.1µM | u
CCC(O)c1cc2c(cc1NC(=O)c1cccc(Br)c1)OCCO2 (configuration not stated) | n | x | x | x | n | x
Cc1cc2occ(CC(=O)N(C)CC(=O)Nc3cccc(F)c3)c2cc1C | x | n | n | n | n | n
O=C(NNc1nc2c(F)cccc2s1)c1cc(=O)c2ccccc2o1 | x | u | u | u | 5.36µM | u
O=C(NCCCc1ccccc1)c1cnc2n(c1=O)CCS2 | 17.8µM | u | u | u | u | n
COc1ccc(NC(=S)NC(=O)Cc2ccccc2)c(OC)c1 | x | u | n | n | n | n
Cc1cccc(CCNC(=O)c2cccc(NC3=NC4CS(=O)(=O)CC4S3)c2)c1 (configuration not stated) | x | n | n | n | u | n
O=C(Nc1ccc2c(c1)CCC2)c1cccc(F)c1 | 11µM | u | 3.2µM | 1.4µM | 5.4µM | 8.2µM
NNC(=O)c1cc2c(N3CCC(Cc4ccccc4)CC3)ncnc2s1 | n | 23.1µM | n | n | n | n
COc1ccc(-c2csc(N(CC3CCCO3)C(=O)c3ccc(C)cc3)n2)cc1 (configuration not stated) | n | u | n | n | n | n
N#Cc1cccnc1N1CCN(C(=O)c2cccs2)CC1 | x | n | n | n | n | n
COC(=O)c1cccc(NC(=O)c2ccccc2)c1 | x | u | n | u | u | n
CC1C(=O)N(Cc2cccc(F)c2)c2ccccc2N1C(=O)c1ccccc1 (configuration not stated) | x | 23µM | n | n | n | n
c1ccc(-c2csc(-c3ccncc3)n2)cc1 | n | u | n | n | 15µM | n
FC(F)Oc1ccc(/C=N/c2c(-c3ccc(OC(F)F)cc3)nc3n2CCS3)cc1 | u | n | n | n | 9.5µM | n
O=C1NCCCC2c3c(cc(Br)c(O)c3Br)OC12N1CCCCC1 (configuration not stated) | n | n | n | n | n | n
Cc1cc(C(=O)COC(=O)Cc2n[nH]c(=O)c3ccccc23)c(C)n1-c1ccc2c(c1)OCO2 | n | 13µM | n | n | u | n
O=C(NCc1cccnc1)C(=O)Nc1nccs1 | n | n | n | n | n | n
Fc1ccc(-c2csc(Nc3ccccn3)n2)c(F)c1 | x | u | 1.58µM | 2.82µM | 0.601µM | u
CC1CCc2sc(C(=O)N3CCC(C(N)=O)CC3)cc2C1 (configuration not stated) | x | u | 0.4µM | 0.5µM | 17µM | u
Cc1ccc(-n2c(C)cc(/C=N/Nc3ccc([N+](=O)[O-])cn3)c2C)cc1 | n | u | n | n | n | n
O=C(O)Cc1sc(Nc2ccc(F)cc2)nc1-c1cccs1 | x | u | n | u | 17µM | n
Cc1ccc(-c2csc(Cc3nc(-c4ccc5c(c4)CCC(=O)N5)cs3)n2)cc1 | x | n | n | n | u | n
CCn1c2ccccc2c2cc(NC(=O)c3cccc(OC)c3OC)ccc21 | n | 15µM | n | n | u | n
O=C(Nc1cccc(NC(=O)c2ccc(Cl)cc2Cl)c1)c1cccnc1 | x | n | n | n | 13µM | n
COc1ccc(/C=C2\Oc3cc(OCC(=O)N4CCC[C@H]4C(=O)O)ccc3C2=O)cc1OC | x | n | n | n | 1.3µM | n
Oc1ccc(Br)cc1-c1cc(-c2ccccc2F)[nH]n1 | u | n | n | n | n[2.3 µM] | n
CCOc1cc(C(=O)O/N=C(\N)c2ccccn2)cc(OCC)c1OCC | x | u | n | n | u | n
